Test results from the supplement of paper PMC11732987, “Enantioselective OTUD7B fragment discovery through chemoproteomics screening and high-throughput optimisation” (Communications Chemistry, 2025).

Columns and labels:
Test in all cases: log2 ratio of Biotin-Ahx-Ub-VS probe labelling (fragment/DMSO); higher = less target engagement (more negative = stronger competition), active = hit call of the paper (q ≤ 0.05, log2 ratio ≤ -1)
Conditions in all cases: compound concentration: 200 uM; treatment time: 3 h
USP34 = USP34 (UniProt Q70CQ2)
Chain of USP34 (Q70CQ2 whole entry, the tested form may be a part): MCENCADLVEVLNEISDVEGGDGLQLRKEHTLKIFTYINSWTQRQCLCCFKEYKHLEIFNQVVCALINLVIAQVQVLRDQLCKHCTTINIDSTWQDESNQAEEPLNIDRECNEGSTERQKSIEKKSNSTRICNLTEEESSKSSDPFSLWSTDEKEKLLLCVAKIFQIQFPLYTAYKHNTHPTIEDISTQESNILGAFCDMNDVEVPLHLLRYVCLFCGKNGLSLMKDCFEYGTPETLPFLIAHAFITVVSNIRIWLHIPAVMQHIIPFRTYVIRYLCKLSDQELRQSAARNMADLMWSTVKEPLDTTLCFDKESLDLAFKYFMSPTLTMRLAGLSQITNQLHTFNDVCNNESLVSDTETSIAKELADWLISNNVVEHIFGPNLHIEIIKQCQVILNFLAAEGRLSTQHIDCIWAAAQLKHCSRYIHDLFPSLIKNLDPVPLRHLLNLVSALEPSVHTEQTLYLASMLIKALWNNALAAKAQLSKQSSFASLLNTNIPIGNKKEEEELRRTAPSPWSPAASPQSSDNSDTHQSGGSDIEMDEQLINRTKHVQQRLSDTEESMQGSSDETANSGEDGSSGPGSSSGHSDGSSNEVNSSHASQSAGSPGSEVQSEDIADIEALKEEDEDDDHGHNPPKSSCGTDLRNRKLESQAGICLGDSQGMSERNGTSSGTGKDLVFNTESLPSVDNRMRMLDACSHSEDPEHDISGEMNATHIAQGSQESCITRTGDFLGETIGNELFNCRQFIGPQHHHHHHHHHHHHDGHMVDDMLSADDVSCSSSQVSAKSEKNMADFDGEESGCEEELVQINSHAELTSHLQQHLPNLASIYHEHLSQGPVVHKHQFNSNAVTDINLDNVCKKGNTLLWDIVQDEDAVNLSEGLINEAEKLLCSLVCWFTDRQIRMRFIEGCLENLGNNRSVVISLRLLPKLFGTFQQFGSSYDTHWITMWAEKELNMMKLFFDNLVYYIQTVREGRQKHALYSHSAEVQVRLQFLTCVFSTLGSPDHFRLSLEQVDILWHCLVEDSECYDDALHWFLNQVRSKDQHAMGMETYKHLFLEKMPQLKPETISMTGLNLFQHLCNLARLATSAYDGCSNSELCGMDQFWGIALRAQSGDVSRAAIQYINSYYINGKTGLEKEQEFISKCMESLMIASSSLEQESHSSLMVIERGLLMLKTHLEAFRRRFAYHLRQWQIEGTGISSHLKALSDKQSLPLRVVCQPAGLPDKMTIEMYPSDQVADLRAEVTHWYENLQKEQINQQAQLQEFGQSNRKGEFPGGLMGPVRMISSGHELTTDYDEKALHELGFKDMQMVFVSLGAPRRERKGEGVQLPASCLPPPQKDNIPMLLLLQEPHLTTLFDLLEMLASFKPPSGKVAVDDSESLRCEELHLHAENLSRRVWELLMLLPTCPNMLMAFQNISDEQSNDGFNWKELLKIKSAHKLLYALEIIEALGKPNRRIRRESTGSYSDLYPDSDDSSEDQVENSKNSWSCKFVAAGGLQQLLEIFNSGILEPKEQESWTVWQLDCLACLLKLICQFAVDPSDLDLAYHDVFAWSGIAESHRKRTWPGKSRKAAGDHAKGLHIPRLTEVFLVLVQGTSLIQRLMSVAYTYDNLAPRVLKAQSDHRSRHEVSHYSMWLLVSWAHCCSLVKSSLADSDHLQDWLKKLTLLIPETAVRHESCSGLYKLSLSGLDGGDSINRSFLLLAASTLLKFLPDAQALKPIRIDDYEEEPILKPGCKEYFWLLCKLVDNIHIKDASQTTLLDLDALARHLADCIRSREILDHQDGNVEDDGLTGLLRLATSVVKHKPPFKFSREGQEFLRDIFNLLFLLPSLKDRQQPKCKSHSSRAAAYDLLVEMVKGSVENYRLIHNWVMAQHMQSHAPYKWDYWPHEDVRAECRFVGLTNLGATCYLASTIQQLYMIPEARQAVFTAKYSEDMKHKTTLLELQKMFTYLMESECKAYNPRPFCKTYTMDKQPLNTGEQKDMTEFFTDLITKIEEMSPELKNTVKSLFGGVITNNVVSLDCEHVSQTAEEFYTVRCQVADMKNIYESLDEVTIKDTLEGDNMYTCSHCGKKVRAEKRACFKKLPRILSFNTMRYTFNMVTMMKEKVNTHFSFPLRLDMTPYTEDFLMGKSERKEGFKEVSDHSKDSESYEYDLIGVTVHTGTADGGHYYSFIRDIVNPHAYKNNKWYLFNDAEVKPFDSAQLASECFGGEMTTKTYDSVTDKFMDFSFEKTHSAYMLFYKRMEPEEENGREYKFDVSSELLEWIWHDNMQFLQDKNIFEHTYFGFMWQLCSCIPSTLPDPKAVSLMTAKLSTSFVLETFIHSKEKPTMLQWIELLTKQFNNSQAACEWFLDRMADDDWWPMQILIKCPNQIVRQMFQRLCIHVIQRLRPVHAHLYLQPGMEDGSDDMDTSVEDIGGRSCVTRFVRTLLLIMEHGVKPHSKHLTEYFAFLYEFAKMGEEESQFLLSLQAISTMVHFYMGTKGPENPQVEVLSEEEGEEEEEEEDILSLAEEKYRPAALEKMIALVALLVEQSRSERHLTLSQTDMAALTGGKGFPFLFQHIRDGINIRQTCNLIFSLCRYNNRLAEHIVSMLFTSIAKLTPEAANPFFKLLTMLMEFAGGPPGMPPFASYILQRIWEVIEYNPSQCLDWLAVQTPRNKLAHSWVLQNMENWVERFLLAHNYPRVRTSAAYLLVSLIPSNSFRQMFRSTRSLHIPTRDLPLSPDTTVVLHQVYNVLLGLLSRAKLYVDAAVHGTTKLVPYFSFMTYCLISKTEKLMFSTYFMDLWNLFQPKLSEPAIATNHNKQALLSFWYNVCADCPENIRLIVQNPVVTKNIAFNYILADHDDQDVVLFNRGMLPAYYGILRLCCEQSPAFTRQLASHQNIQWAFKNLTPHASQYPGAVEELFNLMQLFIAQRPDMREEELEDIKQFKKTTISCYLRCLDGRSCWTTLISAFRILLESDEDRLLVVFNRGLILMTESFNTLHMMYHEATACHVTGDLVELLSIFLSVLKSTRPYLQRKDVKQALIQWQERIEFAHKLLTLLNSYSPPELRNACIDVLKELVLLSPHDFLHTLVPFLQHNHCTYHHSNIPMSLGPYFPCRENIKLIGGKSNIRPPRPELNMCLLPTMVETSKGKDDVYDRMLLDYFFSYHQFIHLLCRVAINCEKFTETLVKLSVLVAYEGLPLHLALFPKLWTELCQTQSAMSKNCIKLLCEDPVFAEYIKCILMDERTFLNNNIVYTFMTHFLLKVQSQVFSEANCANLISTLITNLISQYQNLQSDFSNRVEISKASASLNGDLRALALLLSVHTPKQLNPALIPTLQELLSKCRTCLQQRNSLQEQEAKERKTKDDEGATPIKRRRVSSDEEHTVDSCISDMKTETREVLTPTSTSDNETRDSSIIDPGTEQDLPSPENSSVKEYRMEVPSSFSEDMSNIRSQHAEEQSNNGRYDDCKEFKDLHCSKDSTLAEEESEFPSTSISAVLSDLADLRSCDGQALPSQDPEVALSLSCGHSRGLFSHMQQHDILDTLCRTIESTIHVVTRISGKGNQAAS
Summary of the method: (§1)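 Average log2 ratios of fragment over vehicle were obtained by unpaired t-test from global-median-normalised Spectronaut label-free quantities. Proteins with ≥2 unique peptides were included. HEK293T lysate (495 µg per sample) was treated in triplicate with fragment at 200 µM or vehicle for 3 h, then with Biotin-Ahx-Ub-VS at 0.5 µM final for 1 h, and labelled DUBs were NeutrAvidin-enriched and run by diaPASEF LC-MS/MS.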

USP36 = target: T1, USP36 (UniProt Q9P275)
T1 sequence (whole entry): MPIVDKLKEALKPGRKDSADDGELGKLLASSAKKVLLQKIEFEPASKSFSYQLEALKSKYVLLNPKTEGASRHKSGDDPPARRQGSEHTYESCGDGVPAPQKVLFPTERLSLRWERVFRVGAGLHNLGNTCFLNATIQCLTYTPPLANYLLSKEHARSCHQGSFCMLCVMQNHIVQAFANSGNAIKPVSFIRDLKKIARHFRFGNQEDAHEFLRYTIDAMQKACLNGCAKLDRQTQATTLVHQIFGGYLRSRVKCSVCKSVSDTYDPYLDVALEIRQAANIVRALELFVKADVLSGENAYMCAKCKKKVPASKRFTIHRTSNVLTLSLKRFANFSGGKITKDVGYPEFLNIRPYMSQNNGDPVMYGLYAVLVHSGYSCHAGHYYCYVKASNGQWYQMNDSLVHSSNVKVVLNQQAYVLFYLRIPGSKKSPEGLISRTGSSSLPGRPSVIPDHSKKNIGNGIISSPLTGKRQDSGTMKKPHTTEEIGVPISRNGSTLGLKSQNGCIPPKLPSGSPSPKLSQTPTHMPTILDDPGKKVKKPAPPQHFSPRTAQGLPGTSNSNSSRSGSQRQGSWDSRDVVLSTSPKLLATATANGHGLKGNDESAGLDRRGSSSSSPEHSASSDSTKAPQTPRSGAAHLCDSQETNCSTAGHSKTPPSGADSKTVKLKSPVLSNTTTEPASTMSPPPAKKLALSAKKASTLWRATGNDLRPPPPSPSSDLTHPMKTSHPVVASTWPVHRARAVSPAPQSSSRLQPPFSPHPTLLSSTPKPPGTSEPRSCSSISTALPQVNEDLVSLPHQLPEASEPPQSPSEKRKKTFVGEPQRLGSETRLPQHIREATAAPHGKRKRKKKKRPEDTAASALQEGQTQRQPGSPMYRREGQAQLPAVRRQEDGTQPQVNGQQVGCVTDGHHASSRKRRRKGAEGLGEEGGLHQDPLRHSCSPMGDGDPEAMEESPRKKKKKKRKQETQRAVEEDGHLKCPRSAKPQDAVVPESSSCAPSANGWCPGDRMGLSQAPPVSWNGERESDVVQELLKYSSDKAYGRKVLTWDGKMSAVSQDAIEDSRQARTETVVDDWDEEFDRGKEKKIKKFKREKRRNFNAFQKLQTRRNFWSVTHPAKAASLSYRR
Summary of the method: as §1

USP38 = target: T2, USP38 (UniProt Q8NB14)
T2 sequence (whole entry): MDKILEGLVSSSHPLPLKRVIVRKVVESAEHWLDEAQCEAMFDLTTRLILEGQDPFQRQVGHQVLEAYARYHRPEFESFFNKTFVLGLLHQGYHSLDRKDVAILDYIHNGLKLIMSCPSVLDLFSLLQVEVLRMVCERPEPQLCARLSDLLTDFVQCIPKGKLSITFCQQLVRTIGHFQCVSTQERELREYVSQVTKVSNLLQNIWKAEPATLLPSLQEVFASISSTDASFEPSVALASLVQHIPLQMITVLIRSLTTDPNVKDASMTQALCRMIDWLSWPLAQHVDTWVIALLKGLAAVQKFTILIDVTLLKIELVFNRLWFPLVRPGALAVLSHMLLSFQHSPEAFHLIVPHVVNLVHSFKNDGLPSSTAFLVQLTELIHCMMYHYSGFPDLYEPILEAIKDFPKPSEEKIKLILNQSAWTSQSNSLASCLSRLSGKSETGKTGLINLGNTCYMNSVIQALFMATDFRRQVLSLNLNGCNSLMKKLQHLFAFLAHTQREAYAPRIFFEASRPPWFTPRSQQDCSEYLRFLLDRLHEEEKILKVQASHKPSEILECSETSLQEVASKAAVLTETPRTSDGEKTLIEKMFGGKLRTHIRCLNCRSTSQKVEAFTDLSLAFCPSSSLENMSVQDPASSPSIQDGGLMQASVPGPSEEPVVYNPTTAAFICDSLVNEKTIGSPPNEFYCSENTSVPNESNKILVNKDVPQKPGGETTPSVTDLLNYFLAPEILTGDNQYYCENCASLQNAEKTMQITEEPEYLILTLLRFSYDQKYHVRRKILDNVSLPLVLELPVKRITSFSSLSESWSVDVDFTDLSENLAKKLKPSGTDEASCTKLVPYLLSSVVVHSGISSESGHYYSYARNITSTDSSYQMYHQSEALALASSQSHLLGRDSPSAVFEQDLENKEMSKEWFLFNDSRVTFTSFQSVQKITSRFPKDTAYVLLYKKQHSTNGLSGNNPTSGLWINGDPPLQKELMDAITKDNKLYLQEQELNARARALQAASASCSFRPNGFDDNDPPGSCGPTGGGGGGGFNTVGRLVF
Summary of the method: as §1

USP39 = target: T3, USP39 (UniProt Q53GS9)
T3 sequence (whole entry): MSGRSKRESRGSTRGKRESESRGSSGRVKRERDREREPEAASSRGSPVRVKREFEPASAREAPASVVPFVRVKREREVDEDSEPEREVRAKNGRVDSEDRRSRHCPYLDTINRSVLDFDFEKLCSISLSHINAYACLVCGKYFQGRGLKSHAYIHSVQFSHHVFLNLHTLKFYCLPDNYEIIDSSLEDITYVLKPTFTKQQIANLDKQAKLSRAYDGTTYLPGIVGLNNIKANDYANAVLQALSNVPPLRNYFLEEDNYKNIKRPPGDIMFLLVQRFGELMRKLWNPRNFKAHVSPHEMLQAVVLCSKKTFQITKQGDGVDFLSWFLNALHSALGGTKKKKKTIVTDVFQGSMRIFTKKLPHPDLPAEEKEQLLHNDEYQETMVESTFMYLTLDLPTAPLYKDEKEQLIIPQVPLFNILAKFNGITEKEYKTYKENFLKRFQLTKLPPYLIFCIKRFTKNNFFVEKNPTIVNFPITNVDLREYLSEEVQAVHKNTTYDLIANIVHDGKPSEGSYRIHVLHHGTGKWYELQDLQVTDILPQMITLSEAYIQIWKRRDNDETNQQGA
Summary of the method: as §1

USP4 = target: T4, USP4 (UniProt Q13107)
T4 sequence (whole entry): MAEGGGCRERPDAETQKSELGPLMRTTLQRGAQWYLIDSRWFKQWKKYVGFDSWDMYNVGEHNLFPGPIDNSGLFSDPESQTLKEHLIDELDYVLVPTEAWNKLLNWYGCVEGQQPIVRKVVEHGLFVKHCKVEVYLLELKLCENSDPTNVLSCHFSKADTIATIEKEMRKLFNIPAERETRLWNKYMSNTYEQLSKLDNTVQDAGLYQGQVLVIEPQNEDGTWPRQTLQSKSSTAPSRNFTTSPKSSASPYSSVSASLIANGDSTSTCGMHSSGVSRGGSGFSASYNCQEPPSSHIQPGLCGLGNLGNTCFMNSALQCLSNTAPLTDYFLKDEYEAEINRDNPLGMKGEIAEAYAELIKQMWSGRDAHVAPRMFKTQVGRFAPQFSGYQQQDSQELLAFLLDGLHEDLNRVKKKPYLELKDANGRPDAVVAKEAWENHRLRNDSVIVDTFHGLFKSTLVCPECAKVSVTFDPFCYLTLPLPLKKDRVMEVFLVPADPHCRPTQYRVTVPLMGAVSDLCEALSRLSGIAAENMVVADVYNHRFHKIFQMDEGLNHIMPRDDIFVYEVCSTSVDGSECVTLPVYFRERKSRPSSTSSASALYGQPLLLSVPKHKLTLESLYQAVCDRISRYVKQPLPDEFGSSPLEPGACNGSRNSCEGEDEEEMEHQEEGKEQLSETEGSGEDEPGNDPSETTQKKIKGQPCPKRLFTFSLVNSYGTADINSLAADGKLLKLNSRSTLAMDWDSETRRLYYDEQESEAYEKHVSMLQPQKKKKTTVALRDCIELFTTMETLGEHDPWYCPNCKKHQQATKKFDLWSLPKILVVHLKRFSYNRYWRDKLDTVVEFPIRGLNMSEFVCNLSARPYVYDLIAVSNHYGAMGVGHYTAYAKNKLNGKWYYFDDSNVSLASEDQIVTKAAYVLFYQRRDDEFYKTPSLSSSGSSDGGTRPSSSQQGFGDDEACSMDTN
Summary of the method: as §1

Measured: log2 ratio of Biotin-Ahx-Ub-VS probe labelling

O=C(CCl)NC1CCS(=O)(=O)c2ccccc21 (stereo not given)
inactive: USP34 -0.0259 | USP36 -0.0862 | USP38 -0.432 | USP39 -0.117 | USP4 -0.0115
